Laboratory results taken from PubChem BioAssay (NCI).
This is part of a sample that, as a whole, favours compounds with a hit. Of some 83,000 tested, about 20% had one in any assay.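 Growth was measured after 48 h exposure to one concentration of compound in 96-well plates. Values under 10 count as active.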 Unmarked numbers belong to inactive results. Activity calls are given as the source filed them.

How the values were obtained:
Experiment in all cases: NCI-60 one-dose screen, 48 h (100 = growth as untreated, 0 = no growth, -100 = all killed)
Details in all cases: 10 µM unless noted
DU-145 prostate = test system: DU-145 prostate
K-562 leukemia = test system: K-562 leukemia
MALME-3M melanoma = test system: MALME-3M melanoma
MDA-MB-231 breast = test system: MDA-MB-231 breast
RXF 393 renal = test system: RXF 393 renal
SF-268 CNS = test system: SF-268 CNS
SF-295 CNS = test system: SF-295 CNS
SF-539 CNS = test system: SF-539 CNS
UACC-257 melanoma = test system: UACC-257 melanoma
M14 melanoma = test system: M14 melanoma
HCT-15 colon = test system: HCT-15 colon
HT29 colon = test system: HT29 colon
SNB-75 CNS = test system: SNB-75 CNS
SNB-19 CNS = test system: SNB-19 CNS
U251 CNS = test system: U251 CNS
PC-3 prostate = test system: PC-3 prostate
SK-MEL-5 melanoma = test system: SK-MEL-5 melanoma
UACC-62 melanoma = test system: UACC-62 melanoma
LOX IMVI melanoma = test system: LOX IMVI melanoma
SK-MEL-28 melanoma = test system: SK-MEL-28 melanoma

| Structure (SMILES) | growth (DU-145 prostate) | growth (K-562 leukemia) | growth (MALME-3M melanoma) | growth (MDA-MB-231 breast) | growth (RXF 393 renal) | growth (SF-268 CNS) | growth (SF-295 CNS) | growth (SF-539 CNS) | growth (UACC-257 melanoma) | growth (M14 melanoma) | growth (HCT-15 colon) | growth (HT29 colon) | growth (SNB-75 CNS) | growth (SNB-19 CNS) | growth (U251 CNS) | growth (PC-3 prostate) | growth (SK-MEL-5 melanoma) | growth (UACC-62 melanoma) | growth (LOX IMVI melanoma) | growth (SK-MEL-28 melanoma) |
| --- | --- | --- | --- | --- | --- | --- | --- | --- | --- | --- | --- | --- | --- | --- | --- | --- | --- | --- | --- | --- |
| CCOC(=O)c1sc2nc(-c3cc(OC)c(OC)c(OC)c3)nc(N3CCOCC3)c2c1C | 48.3% | 24.2% | 9.78% (active) | 44.9% | 32.3% | 40.1% | 40.3% | 50.4% | 51.7% | 38.4% | 29.1% | 40.6% | 56.2% | 53.2% | 36.2% | 14.2% | 2.9% (active) | 15.7% | 45.1% | – |
| CCCCC(CC)COC(=O)C[N+](C)(C)CCOC(c1ccccc1)c1ccccc1 (stereo unspecified) | 85.1% | 14.6% | 30.8% | 29.3% | -4.09% (active) | 49% | 74.4% | 69.7% | 2.69% (active) | 20.3% | 96.2% | 28.3% | 10.8% | 40.7% | 30.8% | 19.5% | -79.8% (active) | -20.1% (active) | 1.39% (active) | – |
| CC(C)[C@H]1CCC2=C3CC[C@]45OC(=O)[C@@]6(CCC(C)(C)C[C@H]64)CC[C@@]5(C)[C@]3(C)CC[C@@]21C | 83.3% [100 µM] | 45.3% [100 µM] | 91.6% [100 µM] | 61.2% [100 µM] | 78.6% [100 µM] | 75.6% [100 µM] | 88.7% [100 µM] | 71.6% [100 µM] | 77.1% [100 µM] | 86.3% [100 µM] | 85.8% [100 µM] | 42.2% [100 µM] | 30.4% [100 µM] | 71.6% [100 µM] | 66.5% [100 µM] | 39.3% [100 µM] | 42.6% [100 µM] | 59.3% [100 µM] | 78.8% [100 µM] | – |
| O=C(NCCCNC(=O)OCc1ccc2c(Br)cc(Br)c(O)c2n1)OCc1ccc2c(Br)cc(Br)c(O)c2n1 | -80.8% (active) | 3.3% (active) | -87.8% (active) | -68.5% (active) | -93.3% (active) | 10.3% | 20% | -96.8% (active) | -37.5% (active) | -65.8% (active) | -34.4% (active) | -73% (active) | -87.6% (active) | 44.6% | -70.4% (active) | -25.5% (active) | -77.7% (active) | -87.1% (active) | -92% (active) | – |
| COC(=O)[C@]1(C)CC[C@]2(C)CC[C@]3(C)C(=CC(=O)[C@@H]4[C@@]5(C)CCC(=O)NC(C)(C)[C@@H]5CC[C@]43C)[C@@H]2C1 | -24.1% [100 µM] (active) | 4.37% [100 µM] (active) | -76.4% [100 µM] (active) | -80.2% [100 µM] (active) | -85.5% [100 µM] (active) | -55.3% [100 µM] (active) | -70.6% [100 µM] (active) | -85% [100 µM] (active) | -30.3% [100 µM] (active) | -39.1% [100 µM] (active) | -19.6% [100 µM] (active) | -55% [100 µM] (active) | -83.3% [100 µM] (active) | -89.8% [100 µM] (active) | -89.2% [100 µM] (active) | -65.8% [100 µM] (active) | -94% [100 µM] (active) | -88.9% [100 µM] (active) | -97.7% [100 µM] (active) | – |
| O=C(C[n+]1ccn(CC(OCc2ccc(Cl)cc2Cl)c2ccc(Cl)cc2Cl)c1)c1ccc(F)cc1 (stereo unspecified) | -93.1% (active) | -17.2% (active) | -84.8% (active) | -96.7% (active) | -94.2% (active) | -93.3% (active) | -90.2% (active) | -91.9% (active) | -89.6% (active) | -97.3% (active) | 75.7% | -73.8% (active) | -99% (active) | -95.9% (active) | -81.7% (active) | -88.5% (active) | -99.3% (active) | -95.8% (active) | -87.4% (active) | – |
| CCOC(=O)c1cc(C(=O)c2ccc(OC)c(OC)c2)n2ccc(-c3ccccn3)cc12 | 65.1% | 107% | 49.6% | 58.1% | 63.9% | 25.3% | 69.1% | 29.6% | 76.3% | 101% | 83% | 76.4% | 24.1% | 67.8% | 21.7% | 87% | 37.1% | 83.5% | 84.7% | – |
| CC(C)(C)c1cc(C(=O)Nc2ccc(C(=O)NCCN)cc2)cc(C(C)(C)C)c1 | 40.5% | -42.5% (active) | 15.1% | -43.7% (active) | 19.5% | 57% | 36.4% | -52.8% (active) | 68.6% | -71% (active) | 76.6% | -21.7% (active) | 55.6% | 33.6% | -6.92% (active) | 25.9% | 23.8% | -71.8% (active) | -65.5% (active) | – |
| Cc1ccc(Cn2c(O)c(N=NC(=O)c3ccc(S(N)(=O)=O)cc3)c3ccccc32)cc1 | 107% | 99.2% | 97.1% | 97.2% | 91.2% | 98.6% | 101% | 108% | 98% | 112% | 106% | 111% | 92.4% | 100% | 97.8% | 94.5% | 98.5% | 86.7% | 103% | – |
| O=C(Nc1cccc(F)c1)c1cc(=O)[nH]c2cc(Br)ccc12 | 74.2% | 21.3% | 52.8% | 72.2% | 56.1% | 60.8% | 38.9% | 47.6% | 57% | 29.5% | 28.6% | 9.92% (active) | 43.7% | 54.7% | 36% | 43.8% | 32% | 34.4% | 43.1% | – |
| Nc1ccc2c(c1)Cc1cc(NC(=O)C(F)(F)F)ccc1-2 | 99.2% | 108% | 108% | 71.2% | 113% | 96.1% | 99.8% | 97.6% | 104% | 109% | 96.4% | 90.8% | 98.6% | 101% | 96.2% | 99.5% | 98.4% | 93.7% | 102% | – |
| Cc1cccc(C[C@H](NC(=O)Nc2ccc(C)cc2F)C(=O)N[C@@H]2C(=O)N3C[C@H](O)C[C@H]3C(=O)N3CCN(C)C[C@H]3C(=O)N[C@@H](C)C(=O)N3C[C@H](C)C[C@H]3C(=O)O[C@H]2C)c1 | 38.4% | 23.1% | 39.9% | 18.7% | 79.1% | 31.6% | 45% | 50.7% | 27.3% | 79.9% | 105% | 33.8% | 23.6% | 22.7% | 26.5% | 22.6% | 66.3% | 31.4% | 38.5% | – |
| CC(C)CCSC1=CC(=O)c2ccccc2C1=O | 77% | 19.3% | -23.5% (active) | 0.131% (active) | 43.8% | 74.6% | 103% | 94.4% | 58.6% | 68.3% | 72% | 97% | 7.99% (active) | 92.3% | 86.3% | 37.8% | 67.8% | 74% | 38% | – |
| CCN(CC)c1ccc(/C=C/c2ccc3cc(C)ccc3[n+]2CC)cc1 | 20.1% | 6.51% (active) | -2.01% (active) | 21.3% | 11.8% | 27.7% | -22% (active) | 11.5% | -19% (active) | 2.07% (active) | 13.3% | -14.4% (active) | 7.55% (active) | 24.8% | 9.59% (active) | -0.319% (active) | -97.5% (active) | 1.47% (active) | -8.32% (active) | – |
| Cc1ccc(S(=O)(=O)Oc2ccc(Br)cc2Br)cc1 | 78.1% | 18.5% | 92% | 85% | 87.9% | 76.5% | 69.3% | 81.6% | 81.4% | 78.8% | 48.5% | 34.5% | 64.8% | 75.7% | 48.5% | 79.4% | 77.9% | 63.8% | 52.3% | 92.8% |
